This passage reports inhibition results from ChEMBL document CHEMBL1961873, “Compounds: GSK PKIS; Assays: Nanosyn kinase panel” (2012).

Test [1] addresses MAP/microtubule affinity-regulating kinase 3 (Homo sapiens) (UniProt P27448). As to conditions: at 1 µM.
For test [2], the target named is T1, MAP/microtubule affinity-regulating kinase 4 (Homo sapiens) (UniProt Q96L34).
T1 sequence (whole entry): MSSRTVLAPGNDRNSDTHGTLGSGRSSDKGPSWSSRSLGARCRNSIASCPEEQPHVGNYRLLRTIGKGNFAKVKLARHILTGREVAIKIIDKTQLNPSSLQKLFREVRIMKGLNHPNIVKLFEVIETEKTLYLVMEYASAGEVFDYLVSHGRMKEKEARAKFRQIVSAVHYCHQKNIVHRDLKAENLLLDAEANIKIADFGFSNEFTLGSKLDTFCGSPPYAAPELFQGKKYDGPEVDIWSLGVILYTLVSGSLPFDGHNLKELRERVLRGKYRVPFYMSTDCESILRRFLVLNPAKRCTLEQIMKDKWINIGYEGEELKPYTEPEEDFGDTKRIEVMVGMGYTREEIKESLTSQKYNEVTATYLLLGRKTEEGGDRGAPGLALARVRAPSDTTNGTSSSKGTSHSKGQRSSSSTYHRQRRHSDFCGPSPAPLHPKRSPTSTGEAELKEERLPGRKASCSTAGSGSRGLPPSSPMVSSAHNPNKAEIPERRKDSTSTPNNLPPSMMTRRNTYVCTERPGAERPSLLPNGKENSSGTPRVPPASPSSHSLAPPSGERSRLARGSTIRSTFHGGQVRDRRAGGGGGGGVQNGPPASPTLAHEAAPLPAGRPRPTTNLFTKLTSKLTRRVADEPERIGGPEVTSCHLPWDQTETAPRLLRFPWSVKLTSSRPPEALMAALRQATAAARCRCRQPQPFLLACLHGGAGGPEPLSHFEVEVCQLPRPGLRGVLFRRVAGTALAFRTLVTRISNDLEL
Conditions: at 0.1 µM.

In test [3] the target is T1, MAP/microtubule affinity-regulating kinase 4 (Homo sapiens). As to conditions: at 1 µM.
Test [4] deals with Maternal embryonic leucine zipper kinase (Homo sapiens) (UniProt Q14680). As to conditions: at 0.1 µM.
Test [5] shares this target. Conditions: at 1 µM.
The target of test [6] is MAP kinase-interacting serine/threonine-protein kinase 1 (Homo sapiens) (UniProt Q9BUB5). As to conditions: at 0.1 µM.
For test [7] the target is unchanged. As to conditions: at 1 µM.
In test [8] the target is MAP kinase-interacting serine/threonine-protein kinase 2 (Homo sapiens) (UniProt Q9HBH9). As to conditions: at 0.1 µM.
The target is the same in test [9]. As to conditions: at 1 µM.
For test [10], the target named is Serine/threonine-protein kinase MARK2 (Homo sapiens) (UniProt Q7KZI7). Conditions: at 0.1 µM.
Test [11] shares this target. As to conditions: at 1 µM.
Test [12] deals with PAS domain-containing serine/threonine-protein kinase (Homo sapiens) (UniProt Q96RG2). As to conditions: at 0.1 µM.
For test [13] the target is unchanged. As to conditions: at 1 µM.
In test [14] the target is Phosphorylase b kinase gamma catalytic chain, skeletal muscle/heart isoform (Homo sapiens) (UniProt Q16816). Conditions: at 0.1 µM.
For test [15] the target is unchanged. As to conditions: at 1 µM.
Test [16] has as its target T2, Phosphorylase b kinase gamma catalytic chain, liver/testis isoform (Homo sapiens) (UniProt P15735).
T2 sequence (whole entry): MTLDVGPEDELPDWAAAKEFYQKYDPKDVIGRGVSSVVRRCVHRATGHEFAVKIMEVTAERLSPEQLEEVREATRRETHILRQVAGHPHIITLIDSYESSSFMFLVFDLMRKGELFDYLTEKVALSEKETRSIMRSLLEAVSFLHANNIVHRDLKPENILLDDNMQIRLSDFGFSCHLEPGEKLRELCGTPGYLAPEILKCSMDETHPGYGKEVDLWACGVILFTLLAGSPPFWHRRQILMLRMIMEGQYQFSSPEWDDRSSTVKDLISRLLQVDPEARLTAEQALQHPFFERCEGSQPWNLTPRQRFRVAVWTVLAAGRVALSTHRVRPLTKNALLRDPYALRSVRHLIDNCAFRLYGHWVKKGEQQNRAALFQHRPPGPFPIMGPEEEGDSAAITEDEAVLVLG
As to conditions: at 0.1 µM.

The target of test [17] is T2, Phosphorylase b kinase gamma catalytic chain, liver/testis isoform (Homo sapiens). As to conditions: at 1 µM.
Test [18] concerns the target Serine/threonine-protein kinase pim-1 (Homo sapiens) (UniProt P11309). Conditions: at 0.1 µM.
For test [19] the target is unchanged. Conditions: at 1 µM.
For test [20], the target named is Serine/threonine-protein kinase pim-2 (Homo sapiens) (UniProt Q9P1W9). Conditions: at 0.1 µM.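 Also: reported value is the mean percent inhibition of PIM2, measured in the GSK PKIS kinase inhibitor set screen.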
Chain of Serine/threonine-protein kinase pim-2 (Homo sapiens) (Q9P1W9 whole entry, looked up): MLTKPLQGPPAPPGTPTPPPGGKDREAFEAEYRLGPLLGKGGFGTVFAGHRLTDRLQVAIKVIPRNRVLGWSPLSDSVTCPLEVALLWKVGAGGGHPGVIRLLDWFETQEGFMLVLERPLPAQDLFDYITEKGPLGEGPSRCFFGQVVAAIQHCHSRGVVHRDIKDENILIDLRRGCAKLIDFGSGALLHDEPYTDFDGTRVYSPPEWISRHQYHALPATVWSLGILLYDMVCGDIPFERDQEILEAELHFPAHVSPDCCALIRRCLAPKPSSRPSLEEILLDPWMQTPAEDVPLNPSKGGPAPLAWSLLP

Chain of Phosphorylase b kinase gamma catalytic chain, skeletal muscle/heart isoform (Homo sapiens) (Q16816 whole entry, looked up, canonical isoform): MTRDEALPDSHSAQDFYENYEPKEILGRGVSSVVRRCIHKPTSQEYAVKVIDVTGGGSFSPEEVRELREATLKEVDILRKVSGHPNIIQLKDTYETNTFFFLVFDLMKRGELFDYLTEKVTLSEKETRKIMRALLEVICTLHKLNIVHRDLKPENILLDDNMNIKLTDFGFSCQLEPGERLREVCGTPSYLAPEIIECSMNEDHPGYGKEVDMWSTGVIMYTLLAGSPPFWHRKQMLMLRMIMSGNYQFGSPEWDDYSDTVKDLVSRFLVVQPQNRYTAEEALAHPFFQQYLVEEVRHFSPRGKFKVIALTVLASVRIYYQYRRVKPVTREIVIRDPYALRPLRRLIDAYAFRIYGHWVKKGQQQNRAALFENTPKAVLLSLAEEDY
Chain of MAP kinase-interacting serine/threonine-protein kinase 2 (Homo sapiens) (Q9HBH9 whole entry, looked up): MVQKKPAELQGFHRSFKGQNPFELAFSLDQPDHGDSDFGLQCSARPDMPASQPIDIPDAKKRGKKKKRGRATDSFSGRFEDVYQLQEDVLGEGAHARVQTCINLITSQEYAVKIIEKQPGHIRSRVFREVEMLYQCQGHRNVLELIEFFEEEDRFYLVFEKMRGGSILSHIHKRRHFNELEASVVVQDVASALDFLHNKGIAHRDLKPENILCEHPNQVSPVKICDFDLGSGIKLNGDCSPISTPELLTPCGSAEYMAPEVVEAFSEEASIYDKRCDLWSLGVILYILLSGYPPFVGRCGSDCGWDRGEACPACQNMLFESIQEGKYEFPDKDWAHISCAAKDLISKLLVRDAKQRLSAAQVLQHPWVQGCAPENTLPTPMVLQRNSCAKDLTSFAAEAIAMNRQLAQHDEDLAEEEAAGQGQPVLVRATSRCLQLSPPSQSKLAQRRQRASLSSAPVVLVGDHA
Chain of PAS domain-containing serine/threonine-protein kinase (Homo sapiens) (Q96RG2 whole entry, the tested form may be a part): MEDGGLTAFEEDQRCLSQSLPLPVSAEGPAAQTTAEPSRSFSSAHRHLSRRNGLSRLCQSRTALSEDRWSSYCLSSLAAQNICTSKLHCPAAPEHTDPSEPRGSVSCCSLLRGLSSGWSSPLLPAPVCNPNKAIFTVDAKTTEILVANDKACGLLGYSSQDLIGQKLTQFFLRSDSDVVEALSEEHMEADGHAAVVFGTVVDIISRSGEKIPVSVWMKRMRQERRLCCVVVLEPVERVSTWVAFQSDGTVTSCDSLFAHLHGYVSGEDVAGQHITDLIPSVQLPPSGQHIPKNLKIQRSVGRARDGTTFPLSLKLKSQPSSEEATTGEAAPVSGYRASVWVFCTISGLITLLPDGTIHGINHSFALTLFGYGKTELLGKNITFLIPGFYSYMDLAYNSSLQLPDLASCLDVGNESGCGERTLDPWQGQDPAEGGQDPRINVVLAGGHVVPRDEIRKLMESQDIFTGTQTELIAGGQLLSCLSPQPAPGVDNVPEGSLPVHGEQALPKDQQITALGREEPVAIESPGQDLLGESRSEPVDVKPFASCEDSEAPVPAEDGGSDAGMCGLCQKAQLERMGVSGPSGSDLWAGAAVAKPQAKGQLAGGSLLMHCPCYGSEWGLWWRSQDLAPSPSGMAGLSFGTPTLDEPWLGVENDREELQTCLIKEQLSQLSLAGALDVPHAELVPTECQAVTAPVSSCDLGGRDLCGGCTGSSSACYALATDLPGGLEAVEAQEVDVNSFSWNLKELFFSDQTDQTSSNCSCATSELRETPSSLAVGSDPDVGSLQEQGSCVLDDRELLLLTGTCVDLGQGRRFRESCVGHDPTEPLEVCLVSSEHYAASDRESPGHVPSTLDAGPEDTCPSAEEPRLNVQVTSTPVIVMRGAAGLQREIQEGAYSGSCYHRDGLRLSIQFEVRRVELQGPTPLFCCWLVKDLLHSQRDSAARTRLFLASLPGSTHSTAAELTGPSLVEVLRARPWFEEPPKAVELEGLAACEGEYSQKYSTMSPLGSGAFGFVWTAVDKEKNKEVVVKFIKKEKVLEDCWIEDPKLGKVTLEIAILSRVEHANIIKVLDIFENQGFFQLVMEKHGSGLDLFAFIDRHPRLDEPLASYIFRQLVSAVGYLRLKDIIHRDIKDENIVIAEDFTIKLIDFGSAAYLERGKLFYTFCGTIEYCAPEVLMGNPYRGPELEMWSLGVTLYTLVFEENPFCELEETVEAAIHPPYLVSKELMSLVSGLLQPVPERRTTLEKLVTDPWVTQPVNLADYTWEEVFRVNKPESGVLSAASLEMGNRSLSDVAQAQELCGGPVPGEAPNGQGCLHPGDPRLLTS
Chain of MAP kinase-interacting serine/threonine-protein kinase 1 (Homo sapiens) (Q9BUB5 whole entry, looked up): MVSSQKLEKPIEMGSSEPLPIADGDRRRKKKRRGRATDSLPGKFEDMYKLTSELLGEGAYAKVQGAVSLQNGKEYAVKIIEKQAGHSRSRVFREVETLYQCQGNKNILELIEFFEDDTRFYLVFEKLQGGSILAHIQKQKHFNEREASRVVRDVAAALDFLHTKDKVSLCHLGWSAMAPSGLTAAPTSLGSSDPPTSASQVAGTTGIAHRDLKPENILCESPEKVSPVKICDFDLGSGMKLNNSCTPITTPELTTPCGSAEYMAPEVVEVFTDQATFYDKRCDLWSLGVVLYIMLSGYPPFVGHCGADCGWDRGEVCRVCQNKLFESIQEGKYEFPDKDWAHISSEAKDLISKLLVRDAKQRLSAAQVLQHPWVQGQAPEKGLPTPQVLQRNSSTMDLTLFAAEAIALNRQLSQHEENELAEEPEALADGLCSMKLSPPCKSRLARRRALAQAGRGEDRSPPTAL
Chain of Maternal embryonic leucine zipper kinase (Homo sapiens) (Q14680 whole entry, looked up): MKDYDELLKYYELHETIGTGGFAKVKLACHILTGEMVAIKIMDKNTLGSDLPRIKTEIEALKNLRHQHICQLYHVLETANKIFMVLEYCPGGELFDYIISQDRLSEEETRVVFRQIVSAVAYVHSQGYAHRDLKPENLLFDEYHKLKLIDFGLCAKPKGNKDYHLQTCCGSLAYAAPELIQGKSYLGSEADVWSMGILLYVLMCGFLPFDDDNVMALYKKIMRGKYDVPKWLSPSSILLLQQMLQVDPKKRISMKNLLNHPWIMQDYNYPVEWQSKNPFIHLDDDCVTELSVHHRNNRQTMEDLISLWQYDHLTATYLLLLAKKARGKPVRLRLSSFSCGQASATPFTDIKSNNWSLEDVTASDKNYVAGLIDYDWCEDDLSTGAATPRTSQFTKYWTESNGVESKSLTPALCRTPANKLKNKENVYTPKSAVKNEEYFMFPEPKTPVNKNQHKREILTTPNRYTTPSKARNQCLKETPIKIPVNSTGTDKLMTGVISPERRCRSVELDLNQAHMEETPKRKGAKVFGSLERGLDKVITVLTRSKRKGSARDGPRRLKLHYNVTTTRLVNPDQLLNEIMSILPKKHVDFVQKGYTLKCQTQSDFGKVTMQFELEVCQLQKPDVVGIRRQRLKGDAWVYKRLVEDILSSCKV
Chain of Serine/threonine-protein kinase pim-1 (Homo sapiens) (P11309 whole entry, looked up): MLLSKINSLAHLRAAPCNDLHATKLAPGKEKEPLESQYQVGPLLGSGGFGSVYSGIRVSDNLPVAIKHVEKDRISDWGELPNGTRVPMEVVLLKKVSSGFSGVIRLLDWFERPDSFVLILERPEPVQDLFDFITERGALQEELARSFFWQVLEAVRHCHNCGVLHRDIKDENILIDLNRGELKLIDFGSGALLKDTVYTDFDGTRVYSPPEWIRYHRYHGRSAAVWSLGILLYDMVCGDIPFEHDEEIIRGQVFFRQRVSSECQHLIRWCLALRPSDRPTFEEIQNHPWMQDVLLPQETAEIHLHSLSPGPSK
Chain of MAP/microtubule affinity-regulating kinase 3 (Homo sapiens) (P27448 whole entry, looked up): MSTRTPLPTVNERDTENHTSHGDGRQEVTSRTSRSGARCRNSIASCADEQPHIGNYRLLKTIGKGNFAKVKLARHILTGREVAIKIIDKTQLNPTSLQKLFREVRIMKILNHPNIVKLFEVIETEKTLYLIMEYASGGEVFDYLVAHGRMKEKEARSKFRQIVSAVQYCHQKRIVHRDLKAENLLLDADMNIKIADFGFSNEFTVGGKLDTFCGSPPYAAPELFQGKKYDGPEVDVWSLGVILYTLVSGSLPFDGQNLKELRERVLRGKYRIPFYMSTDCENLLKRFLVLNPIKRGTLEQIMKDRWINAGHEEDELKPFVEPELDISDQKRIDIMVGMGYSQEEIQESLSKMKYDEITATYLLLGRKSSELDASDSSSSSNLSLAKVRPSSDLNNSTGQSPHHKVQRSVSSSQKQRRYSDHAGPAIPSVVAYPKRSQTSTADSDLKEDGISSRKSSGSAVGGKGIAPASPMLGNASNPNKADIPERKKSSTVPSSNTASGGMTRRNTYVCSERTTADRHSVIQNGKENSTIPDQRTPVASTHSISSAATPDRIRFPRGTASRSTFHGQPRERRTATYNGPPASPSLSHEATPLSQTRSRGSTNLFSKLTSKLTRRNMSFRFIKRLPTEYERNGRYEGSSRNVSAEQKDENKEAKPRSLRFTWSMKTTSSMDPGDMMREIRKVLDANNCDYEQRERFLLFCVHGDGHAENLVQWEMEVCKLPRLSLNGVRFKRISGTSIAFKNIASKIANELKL

`COc1ccc2[nH]c3c4[nH]c5ccc(OC)cc5c4c4c(c3c2c1)C(=O)NC4=O`: the inhibition was 33.5% in [1]; 3.93% in test [2]; 15.9% in test [3]; 22.3% in test [4]; 77.6% in test [5]; 6.39% in test [6]. For the same compound, the inhibition was 11.5% in test [7]; 8.34% in test [8]; 18.1% in [9]; 1.57% in test [10]; 11.8% in test [11]; -0.49% in [12]. For the same compound, the inhibition in [13] was -1.47%; in test [14], 48.4%; in [15], 73.3%; in test [16] it was 9.06%; in test [17], 39.8%; in test [18] it was 28.7%. Moreover, the figures for the inhibition in [19] and in [20] were 74.2% and 21.4%, respectively.
Take `NC(=O)c1sc(-n2cnc3ccc(C(F)(F)F)cc32)cc1OCc1ccccc1Br`: the inhibition in [1] was found to be 11.5%; in test [2], 1.2%; in test [3], 2.56%; in [4], 2.87%; in test [5] it was 7.71%; in test [6], 2.89%. Also, the inhibition was 5.77% in [7]; 1.04% in [8]; 3.71% in test [9]; -0.38% in [10]; -0.94% in [11]; -1.22% in test [12]. Further, the inhibition was -1.68% in [13]; 4.21% in test [14]; 7.92% in test [15]; 5.06% in test [16]; 4.43% in test [17]; -0.41% in test [18]. Moreover, the inhibition in test [19] is 2.03%; in [20], -0.42%.
In the case of `COc1cc2c(cc1Nc1nc(Nc3ccsc3C(N)=O)c3cc[nH]c3n1)N(C(=O)CN(C)C)CCC2(C)C`, the inhibition in [1] was 7.59%; in [2], 4.25%; in test [3] it was 6.44%; in test [4], 6.08%; in test [5], 14.8%; in [6], 3.09%. Also, the inhibition is 6.26% in test [7]; 1.36% in [8]; 3.03% in test [9]; 1.24% in test [10]; 9% in [11]; -1.55% in test [12]. The inhibition is -1.18% in test [13]; 18.5% in test [14]; 62% in [15]; 5.83% in test [16]; 6.91% in [17]; 68.4% in test [18]. The results for the inhibition in [19] and in [20] were 93.3% and 2.12%, respectively.
With `c1cc(-c2cnn3nc(N4CCOCC4)ccc23)nc(NC2CC2)n1`, the inhibition amounted to 12.9% in test [1]; 1.01% in test [2]; 5.05% in test [3]; 8.27% in test [4]; 43.9% in [5]; 4.33% in test [6]. The inhibition in test [7] is 19.8%; in test [8] it was 7.65%; in test [9], 42.5%; in [10] it was 0.85%; in test [11] it was 7.93%; in [12] it was 0.49%. Also, the inhibition was -0.94% in test [13]; 3.94% in [14]; 29.5% in test [15]; 6.12% in test [16]; 12.2% in test [17]; 0.22% in test [18]. Moreover, the figures for the inhibition in test [19] and in test [20] were 3.37% and -0.29%, respectively.
Take `N#Cc1c(NC(=O)CN2CCOCC2)sc2c1CCCC2`: the inhibition in [1] is 5.29%; in test [2], 1.24%; in test [3] it was 1.29%; in test [4] it was 3.07%; in test [5], 1.6%; in [6], 3.42%. The inhibition in [7] turned out to be 6.68%; in test [8] it was 1.2%; in test [9], 6.58%; in test [10], 1.3%; in [11], 1.25%; in test [12] it was 0.47%. The inhibition in test [13] stood at 0.86%; in [14], 6%; in test [15], 9.65%; in test [16], 5.37%; in test [17] it was 6.47%; in test [18], 0.03%. Further, the inhibition was found to be 0.16% in [19] and 0.29% in test [20].
Consider `Fc1ccc(-c2nn3ncccc3c2-c2ccnc(Nc3ccc4c(c3)OCCO4)n2)cc1`, for which the inhibition was -0.42% in test [1]; 2.21% in [2]; 2.65% in test [3]; 3.62% in [4]; 9.58% in test [5]; 3.01% in [6]. Also, the inhibition is 4.06% in test [7]; 0.58% in test [8]; -0.01% in test [9]; -1.3% in test [10]; -1.26% in [11]; -0.29% in test [12]. Also, the inhibition was -3.15% in test [13]; 4.49% in test [14]; 6.66% in [15]; 4.66% in test [16]; 0.54% in test [17]; 0.37% in test [18]. For the same compound, the inhibition worked out at 1.21% in test [19] and 0.26% in [20].

By inhibition is commonly meant the drop in the measured response relative to a control, in per cent.
